# Screening data deposited in PubChem by National Center for Advancing Translational Sciences (NCATS).
# Shown are actives, neighbours in structure and some others; about 6.3% of the full set was active somewhere.
# RORg inh: blocks mouse ROR gamma transcriptional activity; Drosophila S2 Gal4-RORgamma UAS-luciferase reporter, 20 h; Potency, µM (top dose mostly 53.6 µM), without a hit: top-dose activity change, negative = inhibition, hits mostly inhibitors; 310,000 compounds, 5.4% hits; further: on the % scale 0 is the no-effect control and ±100 the full control effect; nearly all actives have a fitted effect of over 60% in size
# Target sequence (P51450 whole entry, looked up, the tested form may be a part): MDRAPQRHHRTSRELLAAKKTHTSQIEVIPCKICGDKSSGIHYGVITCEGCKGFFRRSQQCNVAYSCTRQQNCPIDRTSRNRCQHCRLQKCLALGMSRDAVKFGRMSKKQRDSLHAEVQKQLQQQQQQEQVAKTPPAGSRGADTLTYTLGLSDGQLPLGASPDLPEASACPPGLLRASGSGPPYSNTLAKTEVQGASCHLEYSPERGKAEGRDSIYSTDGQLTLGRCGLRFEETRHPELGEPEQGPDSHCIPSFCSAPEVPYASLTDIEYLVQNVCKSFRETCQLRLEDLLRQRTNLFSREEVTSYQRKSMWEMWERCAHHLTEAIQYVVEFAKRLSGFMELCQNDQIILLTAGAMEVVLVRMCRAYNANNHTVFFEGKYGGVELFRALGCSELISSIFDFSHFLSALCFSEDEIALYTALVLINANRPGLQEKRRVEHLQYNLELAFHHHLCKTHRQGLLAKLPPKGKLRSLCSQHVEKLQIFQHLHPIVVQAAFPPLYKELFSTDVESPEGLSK
#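 Using a luciferase readout, inhibitors were identified by reduced reporter activity in Drosophila cells coexpressing a copper-inducible Gal4–ROR gamma fusion and UAS-driven Photinus luciferase, incubated 20 hr after 700 uM copper sulfate.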
# ATXN2 expr inh: reduces ATXN2 reporter expression in HEK-293 cells | Potency, µM (titrated, usually from 57 µM), for inactives: at the highest dose activity change, negative = inhibition, usual class: inhibitors | HEK-293 ATXN2-luciferase reporter, luminescence, 24 h | 360,000 compounds, 0.72% hits; further: on the % scale 0 is the no-effect control and ±100 the full control effect; nearly all actives have a fitted effect of over 55% in size
#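 qHTS (up to 57 uM final) was run with 24 h compound exposure of reporter cells at 37 °C. Each well was multiplexed: SteadyGlo luminescence measured ATXN2-luciferase expression after a fluorogenic Gly-Phe-AFC viability readout (25 uM final).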
# Gal4-VP16 FLuc: counter-screen for ROR gamma inhibitors: Gal4-VP16 reporter | Drosophila S2 Gal4-VP16 UAS-luciferase, luminescence, 20 h | 310,000 compounds, 3.5% hits | Potency, µM (highest dose often 53.6 µM), for inactives: top-dose activity, negative = inhibition, most hits filed as inhibitors;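 further: Gal4-VP16 expression switched on by copper sulfate through the metallothionein promoter; on the % scale 0 is the no-effect control and ±100 the full control effect; nearly all actives have a fitted effect of over 50% in size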
# ATXN viability: reduces viability in counter-screen for ATXN expression inhibitors. S2 cells (HEK-293 line with an ATXN2-luciferase reporter) viability, CellTiter-Fluor protease fluorescence, 24 h. Potency, µM (highest dose often 56.7 µM), most hits filed as cytotoxic. 400,000 compounds, 0.49% hits. AID 651635; further: nearly all actives have a fitted effect of over 40% in size
# TGFb SMAD3 inh: TGF-b pathway inhibition; HepG2 CAGA-GFP TGF-b/SMAD3 reporter, GFP fluorescence, 18 h; TGF-beta stimulated, 500 pg/mL final; Potency, µM (titrated, usually from 46.1 µM), for the others: top-dose activity, negative = inhibition, most hits filed as inhibitors; 410,000 compounds, 1.2% hits; AID 588855; further: on the % scale 0 is the no-effect control and ±100 the full control effect; nearly all actives have a fitted effect of over 65% in size
#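 Cell-based qHTS in HEPG2 carrying a CAGA-GFP Smad reporter; compounds added before 500 pg/mL final TGF-beta, 18 h incubation at 37 degrees C, GFP fluorescence quantified per cell by imaging cytometry.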
# HepG2 tox: kills HepG2 cells in TGF-b inhibitor counter-screen | HepG2 CAGA-GFP viability, ATP luminescence, 18 h | 410,000 compounds, 0.76% hits | Potency, µM (doses to about 46.1 µM), for inactives: at the top dose activity change, negative = cytotoxicity, most hits filed as cytotoxic
#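 CellTiter-Glo luminescence gave cytotoxicity after 18 hours at 37 degrees C. The cells were HepG2 CAGA-GFP in 1% FBS DMEM, stimulated with 500 pg/mL TGF-beta after compound addition. %Activity was normalised to no-cell wells (complete cell-killing) and DMSO (no toxicity), and curves were fitted and classified.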
# Active calls of the source: *; i = inactive; ? = inconclusive; / = not tested or not shown; [ ] = dose if it differs, or a comment. The call rests on the fitted dose curve; in most records, active means well fitted curve in the direction sought with a large enough effect; inconclusive means small, poorly fitted or top-dose-only effect, or another doubt; inactive means no such curve, though single readings can be large; an effect the other way counts as inactive or inconclusive. Potency means the concentration at half of the fitted maximal effect.
SMILES,RORg inh,ATXN2 expr inh,Gal4-VP16 FLuc,ATXN viability,TGFb SMAD3 inh,HepG2 tox
OCCCn1c(-c2ccc(F)cc2)csc1=Nc1ccc(F)cc1,/,-1%,/,?,?,-40%
COCCNC(=S)N/N=C(\C)c1ccc(C)c([N+](=O)[O-])c1,3.5µM*,0%,4µM*,i,-4%,15%
Nc1nc(SCc2ccccc2)ns1,?,38%,?,i,2%,1%
COC(=O)CSc1nc(N)c2c3c(sc2n1)C(c1ccccc1)SC(c1ccccc1)C3 (centres undefined),10µM*,?,11µM*,/,3%,-7%
Cc1ccc(Cl)cc1N1CCN(C(=O)c2cc(S(=O)(=O)N3CCC(C)CC3)cn2C)CC1,/,3%,/,i,7.1µM*,-19%
CCn1c(=O)n(C2=C(CO)CN(CC3CCCCCCC3)CC2)c2ccccc21,2%,/,-2%,/,/,/
O=C1C[C@@H](O)[C@@H](O)[C@@H]2[C@H]3C(=O)N(c4ccc(F)cc4F)C(=O)[C@@H]3CC[C@H]12,-4%[10 µM],/,0%[10 µM],/,/,/
Cc1c(Cl)c(-c2n[nH]c(=S)n2Cc2ccco2)nn1C,11µM*,6%,-24%,i,3%,-13%
CC(C)(C)c1cc(NC(=O)Nc2ccc(-c3cn4c(n3)sc3cc(OCCN5CCOCC5)ccc34)cc2)no1,/,-6%,/,/,/,/
CCCCC(CC)CNC(=O)CCCn1c(=O)[nH]c2ccsc2c1=O (centres undefined),/,-14%,/,i,?,-7%
CN(Cc1ccccc1)C(=O)c1csc(COCCO)n1,/,1%,/,i,18%,2%
Cc1c(Cl)cccc1NC(=S)N1CCc2ccccc2C1,10µM*,-10%,?,i,-19%,0%
COCCCNC(=S)Nc1cc2oc3ccccc3c2cc1OC,5.6µM*,?,7.1µM*,?,0%,-22%
CCCN1CCN(C(=O)c2cnn(-c3ncc4c(n3)-c3ccccc3CCC4)c2COC)CC1,/,/,/,i,/,/
CCCC(=O)Nc1ccc2c(c1)nc(CCN1CCC(C)CC1)n2C,/,/,/,i,6%,-5%
CCCNC(=O)C(Cc1ccccc1)NC(=O)c1ccccn1 (centres undefined),/,4%,/,i,35%,13%
COc1ccc(C)cc1NC(=O)CN1CCN(C/C=C/c2ccccc2)CC1,10µM*,-19%,?,i,-27%,-32%
COc1ccc(-c2nc3c4ccccc4ccn3c2Cc2ccsc2)cc1OC,/,54%,/,?,?,-25%
Cn1c(CNc2ccc(C(=N)N)cc2)nc2cc(C(=O)N(CCC(=O)O)c3ccccn3)ccc21,/,7%[25.6 µM],/,/,/,/
CC1=NN(C(=O)Cn2nc([N+](=O)[O-])cc2C)C(O)(C(F)(F)F)C1 (centres undefined),10µM*,-6%,?,i,-4%,-24%
Cc1ccc(Nc2c3c(nc4ncnn24)CC(C)CC3)cc1 (centres undefined),18µM*,49%,?,i,?,-5%
CN=c1scc(C)n1/N=C/c1cc(Br)c(O)c(Br)c1,4%,-1%,0%,/,11%,1%
COc1ccc(NC(=O)Cc2c(C)n(C(=O)c3ccc(Cl)cc3)c3ccc(OC)cc23)cc1,?,5%,-17%,i,-8%,0%
CC1=NN(C(N)=S)C(=O)C1N=Nc1cccc(C(=O)O)c1 (centres undefined),11µM*,-30%,?,i,2%,-14%
Cc1c(Cl)cccc1NC(CC(=O)c1ccccc1)C(=O)O (centres undefined),7.9µM*,11%,6.3µM*,i,-15%,1%
Cc1nn2c(Nc3ccc(F)cc3)c3c(nc2c1-c1ccccc1)CCC3,2.8µM*,-14%,?,i,?,-21%
COc1ccc(/C(N)=N/OC(=O)c2c(-c3ccccc3Cl)noc2C)cc1OC,-36%,?,10µM*,i,-12%,-49%
CC1=Nc2ccc3ccccc3c2C1(C)C,7.9µM*,-10%,-23%,i,12%,10%
N=C1N=C(N)c2cc3ccccc3cc21,-2%,18µM*,-6%,32µM*,/,/
